The values below come from PubChem BioAssay (EPA / NIEHS).

A short description of assay [1]: APR_HepG2_P-H2AX_72hr: Apredica 72-hour HepG2 Assay for H2AX Phosphorylation (AID 2282916).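 Further: phospho-histone H2A.x immunostain intensity per cell marking DNA damage.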 To be noted: imaging, actives raise or lower the signal. A digest of the protocol: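 HepG2; cpd 0.39–200 uM ×10 conc, duplicates; 0.5% DMSO; 72 hr. Fix 3.7% formaldehyde 30 min RT, 0.5% Triton X-100 10 min. Anti-phospho-H2A.x 1:200 + Hoechst 2 ug/mL, 60 min RT; ArrayScan imaging.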

A short description of assay [2]: APR_HepG2_MitoMembPot_72hr: Apredica 72-hour HepG2 Assay for Mitochondrial Membrane Potential (AID 2282917). The following applies: imaging, actives raise or lower the signal. A digest of the protocol:
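Membrane potential read by MitoTracker Red CMXRos (250 nM, 30 min, pre-fixation) fluorescence imaging of HepG2 after 72 hr exposure. Ten concentrations, 0.39–200 uM, duplicate wells, 0.5% DMSO; fitted in both directions against DMSO baseline.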

A short description of assay [3]: APR_HepG2_MitoticArrest_72hr: Apredica 72-hour HepG2 Assay for Mitotic Arrest (AID 2282918). The following applies: high-content imaging, actives raise or lower the signal. In a few lines: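 HepG2 cells were exposed for 72 hr to compound at 0.39–200 uM (10 concentrations, duplicate) in 0.5% v/v DMSO, fixed in 3.7% formaldehyde, immunostained for phospho-histone H3 with Hoechst 33342 and imaged by high-content fluorescence; bidirectional fits versus DMSO.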

Assay [4] in a line: APR_HepG2_MicrotubuleCSK_72hr: Apredica 72-hour HepG2 Assay for Microtubule CSK Stabilty (AID 2282919). To be noted: HepG2 microtubule cytoskeleton, high-content imaging, actives raise or lower the signal. A digest of the protocol: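 Read-out is tubulin fluorescence intensity from high-content imaging of HepG2 cells, with nuclei identified by Hoechst 33342. Treatment lasts 72 h at 0.39–200 uM, and curves are fitted bidirectionally against the DMSO negative control.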

Assay [5] in a line: APR_HepG2_P-H2AX_24hr: Apredica 24-hour HepG2 Assay for H2AX Phosphorylation (AID 2282920). The following applies: high-content imaging, actives raise or lower the signal. A digest of the protocol:
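HepG2 human liver cells were exposed for 24 hr to compounds at 0.39–200 uM in duplicate, with 0.5% v/v DMSO final. Fixed cells were immunostained for phospho-histone H2A.x plus Hoechst 33342, imaged by HCS fluorescence, and fitted bidirectionally against DMSO.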

Assay [6] is described as follows: APR_HepG2_StressKinase_72hr: Apredica 72-hour HepG2 Assay for Stress Kinase (AID 2282921). The following applies: HepG2 stress kinase (phospho-c-Jun) imaging, actives raise or lower the signal. A digest of the protocol: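 Dose 0.39–200 uM (10 pts, duplicate), 0.5% DMSO; 72 h; fix 3.7% formaldehyde 30 min RT; Triton permeabilize; anti-phospho-c-Jun/Cy3 + Hoechst 60 min RT; image 20x; fit gain/loss vs DMSO.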

The nature of assay [7]: APR_HepG2_StressKinase_24hr: Apredica 24-hour HepG2 Assay for Stress Kinase (AID 2282922). To be noted: HepG2 stress kinase (phospho-c-Jun) imaging, actives raise or lower the signal. In a few lines:
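HepG2, 24 hr dosing, 0.39–200 uM in duplicate, 0.5% DMSO; formaldehyde fix (3.7%), 0.5% Triton X-100; anti-phospho-c-Jun + Cy3 secondary, Hoechst counterstain; ArrayScan imaging; bidirectional curve fit vs DMSO baseline.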

Assay [8] in a line: APR_HepG2_MitoMass_72hr: Apredica 72-hour HepG2 Assay for Mitochondrial Mass (AID 2282924).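 Further: MitoTracker Red CMXRos stain intensity per cell imaged as mitochondrial mass.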 The following applies: high-content imaging, actives raise or lower the signal. A digest of the protocol:
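HepG2, 72 hr cmpd, 10 conc 0.39–200 uM in dup, DMSO 0.5% v/v. MitoTracker Red CMXRos 250 nM 30 min pre-fix; formaldehyde 3.7% fix 30 min RT. HCS imaging, gain/loss fit vs DMSO.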

A short description of assay [9]: APR_HepG2_NuclearSize_72hr: Apredica 72-hour HepG2 Assay for Nuclear Size (AID 2282925). The following applies: high-content imaging, actives raise or lower the signal. A digest of the protocol: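 HepG2; cpd 0.39–200 uM, 10 conc, duplicate; 72 h; DMSO 0.5% v/v; fix 3.7% formaldehyde 30 min RT; Triton permeabilization; Hoechst 2 ug/mL; HCS imaging 20x; nuclear diameter; gain/loss fit vs DMSO.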

The nature of assay [10]: APR_HepG2_p53Act_72hr: Apredica 72-hour HepG2 Assay for p53 Activation (AID 2282923).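 Further: average cellular p53 protein immunofluorescence intensity in HepG2 cells.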 The following applies: high-content imaging, actives raise or lower the signal. A digest of the protocol:
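10-pt conc. 0.39–200 uM, duplicate, 0.5% DMSO; 72 hr exposure; 3.7% formaldehyde fix, 0.5% Triton perm; sheep anti-p53/Cy5 + Hoechst; ArrayScan 20x, 6 images/well; gain/loss fit vs DMSO.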

Activity calls are given as the source filed them. How the source made its calls: active means hit-call score of the fitted dose curve at least 0.9, where 1 is the maximum; inactive means score below 0.9.

What is called AC50 is the midpoint of the concentration-response curve, whichever way the signal moves. For the molecule `CC(C)NCC(O)c1ccc(O)c(O)c1` (centres undefined), the AC50 in assay [1] is 86.8 µM (active). In addition, the molecule was called inactive in [2], in [3], in assay [4], in [5], in [6] and in assay [7]. For the same molecule, the molecule was called inactive in assay [8] and in assay [9].
Consider `CC(C)OC(=O)C(C)(C)Oc1ccc(C(=O)c2ccc(Cl)cc2)cc1`, for which the molecule was called inactive in assay [1], in assay [2], in [3], in [4], in [5] and in assay [6]. The call in assay [7], in [8] and in [9] was inactive.
For `O=C1CCCCC1`, the molecule was classed as inactive in assay [1], in assay [2], in [3], in assay [4], in [5] and in [6]. The molecule was classed as inactive in assay [7] and in [9].
In the case of `O=C(Oc1ccccc1)c1cccc(C(=O)Oc2ccccc2)c1`, the molecule was called inactive in [1], in assay [2], in assay [3], in assay [4], in [5] and in assay [6]. Besides, the call in assay [7], in assay [8] and in assay [9] was inactive.
In the case of `CCc1nc(N)nc(N)c1-c1ccc(Cl)cc1`, the AC50 is 67.6 µM (active) in assay [1] and 3.77 µM (active) in [10]. Moreover, the outcome in assay [2], in [4], in [5], in assay [6], in assay [7] and in assay [8] was inactive. Moreover, the outcome in assay [9] was inactive.
As for `C=CCc1ccc(OC)c(OC)c1`, the call in assay [1], in assay [2], in [4], in assay [5], in assay [6] and in [7] was inactive. The outcome in assay [10], in [8] and in assay [9] was inactive.
For the molecule `COC(=O)CCCC(=O)OC`, the molecule was classed as inactive in assay [1], in assay [2], in assay [3], in assay [4], in assay [5] and in [6]. Further, the outcome in assay [7], in assay [10] and in assay [9] was inactive.
As for `c1ccc2occc2c1`, the molecule was classed as inactive in assay [1], in assay [2], in assay [4], in assay [5], in assay [6] and in assay [7]. Moreover, the molecule was called inactive in assay [10] and in assay [9]. The AC50 in assay [8] is 100 µM (active).
In the case of `CC(=O)[C@@]1(O)CC[C@H]2[C@@H]3CCC4=CC(=O)CC[C@]4(C)[C@H]3CC[C@@]21C`, the outcome in [1], in assay [2], in [3], in [4], in assay [5] and in [6] was inactive. For the same molecule, the outcome in [7], in assay [8] and in assay [9] was inactive.
Take `Oc1ccc(O)cc1`: the molecule was classed as inactive in [1], in [2], in [4], in assay [5], in assay [6] and in assay [7]. The values for the AC50 in assay [10] and in assay [9] were 91.9 µM (active) and 67.8 µM (active), respectively.
With `CC(=O)O[C@]1(C(C)=O)CC[C@H]2[C@@H]3C=C(Cl)C4=CC(=O)[C@@H]5C[C@@H]5[C@]4(C)[C@H]3CC[C@@]21C`, the call in [1], in assay [2], in assay [3], in assay [4], in assay [5] and in assay [6] was inactive. Also, the outcome in [7] and in [9] was inactive.
`Cc1occc(=O)c1O`: the molecule was called inactive in [1], in assay [2], in assay [3], in assay [4], in assay [5] and in [6]. Moreover, the call in [7] and in assay [9] was inactive.
For `CCCC(=O)O`, the result in [1], in assay [2], in assay [3], in assay [4], in assay [5] and in assay [6] was inactive. The outcome in [7], in [8] and in [9] was inactive.
For `N[C@@H](Cc1c[nH]c2ccccc12)C(=O)O`, the result in assay [1], in assay [2], in assay [3], in [4], in assay [5] and in assay [6] was inactive. Further, the call in assay [7] and in assay [9] was inactive.
Regarding `CCCCc1nc2cccnc2n1Cc1ccc(-c2ccccc2-c2nnn[nH]2)cc1`, the result in assay [1], in assay [2], in assay [6], in [7], in assay [10] and in [9] was inactive. In addition, the AC50 is 94.4 µM (active) in assay [4] and 48.6 µM (active) in assay [5].
For `Cc1cn([C@H]2C=C[C@@H](CO)O2)c(=O)[nH]c1=O`, the result in assay [1], in assay [2], in assay [3], in [4], in assay [5] and in [6] was inactive. The molecule was classed as inactive in [7], in assay [8] and in assay [9].
`O=C1c2c(O)cccc2Cc2cccc(O)c21`: the result in assay [1], in assay [4], in [5], in [6], in assay [7] and in [10] was inactive. In addition, the molecule was classed as inactive in assay [8] and in [9]. Further, in [2], the AC50 is 19.3 µM (active).
Turning to `Cc1c(C)c2c(c(C)c1O)CCC(C)(COc1ccc(CC3SC(=O)NC3=O)cc1)O2` (centres undefined), the AC50 was 89.5 µM (active) in assay [1], 135 µM (active) in [2], 78.4 µM (active) in assay [6] and 65.2 µM (active) in [10]. For the same molecule, the call in assay [4], in [5], in assay [7] and in assay [9] was inactive.
`Cn1cnc2c1c(=O)[nH]c(=O)n2C`: the molecule was classed as inactive in assay [1], in assay [2], in assay [3], in assay [4], in assay [5] and in assay [6]. Further, the molecule was called inactive in assay [7] and in [9].
In the case of `CC(C)COC(=O)CCCCC(=O)OCC(C)C`, the molecule was classed as inactive in assay [1], in [2], in assay [4], in assay [5], in [6] and in [7]. Further, the molecule was called inactive in assay [9].
With `C#CC(O)C(CC)CCCC` (centres undefined), the molecule was called inactive in assay [1], in [2], in assay [4], in [5], in [6] and in assay [7]. The outcome in assay [8] and in assay [9] was inactive.
Turning to `O=C(O)c1cccnc1`, the molecule was classed as inactive in assay [1], in [2], in assay [4], in [5], in assay [6] and in [7]. Moreover, the result in [8] and in assay [9] was inactive.
For the molecule `CCCCCCCCCCCCCCCCO`, the result in assay [1], in [2], in assay [4], in assay [5], in assay [6] and in assay [7] was inactive. The molecule was classed as inactive in assay [8] and in [9].
